Compound activity from PubChem.
SIRT5 inh – SIRT5 desuccinylase inhibitors, primary screen, biochemical, fluorescence imaging, single point, set 5; Purified SirT5, succinyl-peptide AMC, trypsin-coupled fluorescence; inhibition, % at 15 µM; 330,000 compounds, 1.1% hits; in the data active means inhibition above about 15%
Target sequence (Q9NXA8 whole entry, looked up): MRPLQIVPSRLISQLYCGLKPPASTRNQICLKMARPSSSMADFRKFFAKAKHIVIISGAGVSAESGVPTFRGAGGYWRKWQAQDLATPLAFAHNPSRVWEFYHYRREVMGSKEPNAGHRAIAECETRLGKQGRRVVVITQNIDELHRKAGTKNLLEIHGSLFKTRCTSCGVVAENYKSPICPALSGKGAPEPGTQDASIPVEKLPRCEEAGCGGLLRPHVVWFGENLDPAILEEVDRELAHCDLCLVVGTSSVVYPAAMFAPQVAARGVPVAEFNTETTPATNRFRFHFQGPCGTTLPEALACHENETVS
PglD DTNB – C. jejuni PglD acetyltransferase inhibitors, primary screen, biochemical, DTNB colorimetric, single point. UDP-N-acetylbacillosamine N-acetyltransferase PglD (Campylobacter jejuni). purified PglD enzyme, DTNB colorimetric CoA detection. inhibition, % at 12.5 µM. 360,000 compounds, 0.098% hits. AID 602405, 2012; in the data active means inhibition above about 16%, passing the limit was not always enough
dFosB activator – activators of delta FosB homodimer, primary screen, biochemical, fluorescence polarization, TAMRA-CDK5 oligo, single point. 340,000 compounds, 0.99% hits. purified delta FosB; percent of positive-control signal above neutral wells. activation, % at 25 µM. Protein FosB (Mus musculus), P13346;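 active means mean activation above about 17%, with every replicate also reaching it, limit read from the data, passing the limit was not always enough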
FGF22 binding – binders of human FGF22 protein, primary screen, FGF22 synaptogenesis inhibitor project, biophysical, thermal shift, single point | Fibroblast growth factor 22 (Homo sapiens), Q9HCT0 | recombinant FGF22 thermal shift, SYPRO orange fluorescence; percent of sucrose octasulfate shift, DMSO zero | activity (Tm shift, normalised), % at 9.99 µM | 340,000 compounds, 1.5% hits;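 active means mean Tm shift, scaled 0 neutral to 100 positive control, at about 1.3% or above, every replicate too, limit read from the data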
Target sequence (Q9HCT0 whole entry, looked up): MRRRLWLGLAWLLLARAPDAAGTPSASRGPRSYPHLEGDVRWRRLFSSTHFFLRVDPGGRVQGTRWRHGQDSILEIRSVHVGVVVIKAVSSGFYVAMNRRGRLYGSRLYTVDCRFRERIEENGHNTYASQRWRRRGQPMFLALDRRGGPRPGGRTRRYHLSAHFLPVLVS
PvdQ acylase – P. aeruginosa PvdQ acylase inhibitors, primary screen, biochemical, fluorescence, plate reader and imaging, single point; 340,000 compounds, 0.063% hits; purified PvdQ acylase; PvdQ acylase [Pseudomonas aeruginosa LESB58]; inhibition, % at 10 µM; in the data active means inhibition above about 30%, passing the limit was not always enough
CDK5 p35 inh – inhibitors of human CDK5/p35 kinase, primary screen, biochemical, single concentration. Cyclin-dependent kinase 5 (Homo sapiens) + Cyclin-dependent kinase 5 activator 1 (Homo …. Recombinant CDK5/p35, ADP-Glo luminescence, 60 min. inhibition, % at 10 µM. 330,000 compounds, 0.01% hits;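 active means highest replicate inhibition of at least 50% and at least 75% of replicates reaching 50%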
Each line names hits and unclear results; the compound was inactive in the other large screens. In the library only some 2.8% were active in any assay of this set; here they are far more common.

CCCc1cn(CC[C@@H]2CC[C@H](NC(=O)Cc3cccnc3)[C@@H](CO)O2)nn1	none (no result: dFosB activator, PvdQ acylase, CDK5 p35 inh)
COc1ccc(S(=O)(=O)N(C)C[C@@H]2OCCCC[C@@H](C)Oc3ccc(NS(=O)(=O)c4ccc(C)cc4)cc3C(=O)N([C@H](C)CO)C[C@@H]2C)cc1	SIRT5 inh 15.1 (no result: dFosB activator, PvdQ acylase, CDK5 p35 inh)
COc1ccccc1NC(=O)N[C@@H]1CC[C@H](CCNS(=O)(=O)c2ccc(Cl)cc2)O[C@H]1CO	none (no result: dFosB activator, PvdQ acylase, CDK5 p35 inh)
C/C=C/c1ccc([C@H]2[C@H]3CN(C(=O)Nc4ccccc4F)CCCCN3[C@H]2CO)cc1	none (no result: dFosB activator, PvdQ acylase, CDK5 p35 inh)
CCCCNC(=O)Cc1ccc(Br)cc1	FGF22 binding 43.7 (no result: PglD DTNB)
CO[C@@H]1CN(C)C(=O)c2ccc(NS(=O)(=O)c3ccc(C)cc3)cc2OC[C@H](C)N(Cc2nccs2)C[C@@H]1C	none (no result: dFosB activator, PvdQ acylase, CDK5 p35 inh)
COc1cccc(-n2c(SCC(=O)NC3CC3)nc3ccccc3c2=O)c1	FGF22 binding 43 (no result: SIRT5 inh, dFosB activator, PvdQ acylase, CDK5 p35 inh)
Cc1c(Cl)cnn1CC(=O)NC1C(=O)N2C(C(=O)O)=C(CSc3nnnn3C)CSC12 (stereo not drawn)	FGF22 binding 43 (no result: PglD DTNB)
Cc1noc(C)c1S(=O)(=O)Nc1ccc2c(c1)C(=O)N([C@@H](C)CO)C[C@H](C)[C@@H](CN(C)Cc1ccc(C(F)(F)F)cc1)OCCCC[C@@H](C)O2	SIRT5 inh 24.8 (no result: dFosB activator, PvdQ acylase, CDK5 p35 inh)
CNC(=O)C[C@H]1CC[C@@H]2[C@H](COC[C@@H](O)CN2C(=O)c2ccccn2)O1	none (no result: dFosB activator, PvdQ acylase, CDK5 p35 inh)
OC(CNC1CCCc2ccccc21)COc1c(Cl)cccc1Cl (stereo not drawn)	FGF22 binding 44 (no result: PglD DTNB)
CCOC(=O)[C@]12CCC=C1N(Cc1ccc3c(c1)OCO3)C(=O)[C@H](CC(=O)NCc1cccs1)C2	FGF22 binding 43 (no result: SIRT5 inh, PglD DTNB, dFosB activator, PvdQ acylase, CDK5 p35 inh)
COc1cccc(N2CCN(C(=O)CCCCCn3c(=S)[nH]c4cc5c(cc4c3=O)OCO5)CC2)c1	none
C(=C/c1nccc2c1[nH]c1ccccc12)/c1ccc2c(c1)OCO2	dFosB activator 64
O=[N+]([O-])c1ccc(N=Nc2ccc(O)cc2O)cc1	none (no result: SIRT5 inh, FGF22 binding)
CCn1nc(C)c(/C=N/NC(=S)Nc2ccc(Cl)cc2Cl)c1C	dFosB activator inconclusive (no result: SIRT5 inh, FGF22 binding)
CCN(CC)C(=O)[C@H]1C[C@@H]2[C@H](C[C@@H](c3ccccc3)[C@H]1C)N(c1ccc(F)cc1)C(=O)N2CCCOc1ccccc1	FGF22 binding 43 (no result: SIRT5 inh, PglD DTNB, dFosB activator, PvdQ acylase, CDK5 p35 inh)
CCN1CCN(CC(=O)N2N=C(c3cccs3)CC2c2ccc(OC)cc2)C(=O)C1=O (stereo not drawn)	FGF22 binding 43 (no result: PglD DTNB)
CS(=O)(=O)c1ccc(NC(=O)CCCc2nc3ccccc3c(=O)[nH]2)cc1	none
C[C@@H]1CN([C@@H](C)CO)C(=O)c2cc(NC(=O)Nc3ccc(F)cc3)ccc2O[C@@H]1CN(C)CC1CCCCC1	PglD DTNB 17 (no result: dFosB activator, PvdQ acylase, CDK5 p35 inh)
O=C(Cc1ccccc1)N1CC(=O)N2[C@H](C1)[C@@H](c1ccc(C3=CCCC3)cc1)[C@@H]2CO	none (no result: PglD DTNB, dFosB activator, FGF22 binding, PvdQ acylase, CDK5 p35 inh)
C[C@H]1CN([C@@H](C)CO)C(=O)Cc2cc(NC(=O)Nc3cccc4ccccc34)ccc2O[C@@H]1CN(C)S(=O)(=O)c1ccccc1	none (no result: dFosB activator, PvdQ acylase, CDK5 p35 inh)
C[C@@H]1CCCCO[C@H](CN(C)S(=O)(=O)c2ccc(F)cc2)[C@H](C)CN([C@@H](C)CO)C(=O)c2cc(NS(=O)(=O)c3ccc(Cl)cc3)ccc2O1	none (no result: dFosB activator, FGF22 binding, PvdQ acylase, CDK5 p35 inh)
CS(=O)(=O)N(CC(=O)NCC1CCCO1)c1cccc([N+](=O)[O-])c1 (stereo not drawn)	FGF22 binding 43 (no result: PglD DTNB)
CCCCN(C)C(=O)c1nc2ccccn2c1CN1CCN(C/C=C/c2ccccc2)CC1	none (no result: PglD DTNB)
CCCNC(=O)C[C@H]1CC[C@H]2[C@@H](COC[C@@H](O)CN2Cc2cccc(F)c2)O1	none (no result: dFosB activator, PvdQ acylase, CDK5 p35 inh)
COc1ccc(/C=C2\Sc3ccc(C(=O)NC4CC4)cc3N(C)C2=O)cc1OC	none
O=C(O)CCCN1C(=O)/C(=C/C=C/c2ccco2)SC1=S	SIRT5 inh 32.4 (no result: PglD DTNB)
CCCCNC(=O)COCc1cc(-c2ccc3c(c2)OCO3)on1	none
O=S(=O)(c1ccc(NC(=S)Nc2ccc3c(c2)OCO3)cc1)N1CCOCC1	none (no result: SIRT5 inh, FGF22 binding)
O=C(Nc1ccccc1)c1nc[nH]c1C(=O)NCCCCNC(=O)c1[nH]cnc1C(=O)Nc1ccccc1	none (no result: SIRT5 inh)
O=C(NN1C(=O)/C(=C/C=C/c2ccco2)SC1=S)c1ccccc1O	SIRT5 inh 45.7
COc1ccc(NC(=O)N(C)C[C@H]2Oc3ccc(NC(=O)CCCN(C)C)cc3C(=O)N([C@H](C)CO)C[C@H]2C)cc1	none (no result: dFosB activator, PvdQ acylase, CDK5 p35 inh)
CO[C@@H]1CC[C@H]2CCN(C)C(=O)C[C@@H](c3ccccc3)CN(C)C(=O)c3cccc(C#N)c3OC[C@@H]1O2	none (no result: dFosB activator, PvdQ acylase, CDK5 p35 inh)
CO[C@@H]1CN(C)C(=O)c2ccc(NC(=O)c3ccccc3)cc2OC[C@H](C)N(C(=O)CN(C)C)C[C@@H]1C	none (no result: dFosB activator, PvdQ acylase, CDK5 p35 inh)
CCc1nn(CC(=O)NCCCc2ccccc2)c(=O)c2cc3cc(F)ccc3n12	dFosB activator inconclusive (no result: SIRT5 inh, FGF22 binding, CDK5 p35 inh)
O=C(NC1CCCc2ccccc21)c1ccccc1 (stereo not drawn)	none (no result: PglD DTNB)
COC1=CC(=Cc2c(N)n3nc(CC(=O)N4CCCCC4)sc3nc2=O)C=C(OC)C1=O	SIRT5 inh 32.2
O=S(=O)(NCc1ccc2c(c1)OCO2)c1ccccc1F	SIRT5 inh 22
